About 4,100 (1.2%) of roughly 330,000 compounds were called active. Only a selection was taken, and actives are over-represented in it overall. Values without a mark were called inactive. No stated cut-off is given here; in the data, active means inhibition above about 50%; inactive means the rest.
Biological target: Sentrin-specific protease 8 (Homo sapiens) (UniProt Q96LD8)
Test: blockers of human SENP8 peptidase activity – biochemical, luminescence, primary screen (AID 2540)
Settings: purified SENP8, Z-RLRGG-aminoluciferin cleavage, at 10 µM, hits give high values

Chain of Sentrin-specific protease 8 (Homo sapiens) (Q96LD8 whole entry, looked up): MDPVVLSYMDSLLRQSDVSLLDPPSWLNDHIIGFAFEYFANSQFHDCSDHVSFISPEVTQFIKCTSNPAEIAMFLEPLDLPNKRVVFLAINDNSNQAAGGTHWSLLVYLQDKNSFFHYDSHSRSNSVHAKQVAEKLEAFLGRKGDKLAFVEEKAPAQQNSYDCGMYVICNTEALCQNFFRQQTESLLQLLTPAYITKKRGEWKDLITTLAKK

Structure (SMILES) | inhibition
NC1=NC(=O)C(Cc2cccc(Cl)c2)S1 (stereo unspecified) | -2.31%
S=c1[nH]nc(-c2cc(-c3ccsc3)n[nH]2)n1-c1ccccc1 | 2.29%
O=C(N/N=C/c1ccc(Cl)c(Cl)c1)c1ccc2nc[nH]c2c1 | -2.15%
CN(C(=O)CSc1nncc2ccccc12)C1CCCCC1 | -9.8%
Fc1ccc2nc(-c3ccccc3)nc(SCc3nnc(-c4ccccc4)o3)c2c1 | 9.5%
Cc1ccc2cc(/C=N/Nc3ccc(C(=O)O)cc3)c(Cl)nc2c1 | -3.31%
CN1C(C(=O)NCc2ccco2)CC2Cn3c(nc4ccccc43)C21 (stereo unspecified) | -18.3%
O=C(/C=C/c1ccc2c(c1)OCCO2)c1ccc(O)cc1 | 76.9% (active)
Cc1ccc(C(=O)NNC(=O)c2ccc3c(c2)OCCO3)cc1 | 5.52%
COc1ccc(C2OCC3(CO2)SC(=O)NC3=O)cc1OC (stereo unspecified) | -5.03%
CCC(C)Cn1c(O)cc2nn(-c3nc4ccccc4s3)c(=O)c-2c1C (stereo unspecified) | 48%
COc1ccc2[nH]c(C(=O)Nc3ccccc3Cl)cc2c1 | -24.6%
CCCCN(C(=O)CCNC(=O)NC12CC3CC(CC(C3)C1)C2)c1c(N)n(CCCC)c(=O)[nH]c1=O | -4.31%
Cc1ccc(/C=N/NC(=S)Nc2cccc(S(=O)(=O)N(C)C)c2)o1 | 1.79%
O=C(Nc1nc2ccc([N+](=O)[O-])cc2s1)c1ccncc1 | 87.5% (active)
Cc1ccc(NC(=O)CC2C(=O)N(Cc3ccccc3)C(=S)N2NC(=O)c2cccc(F)c2)c(C)c1 (stereo unspecified) | -4.05%
O=C(NCCc1ccc(Cl)cc1Cl)c1cc([N+](=O)[O-])c[nH]c1=O | 4.55%
CCOc1ccc(S(=O)(=O)N/N=C(\C)c2ccc(Cl)c(Cl)c2Cl)cc1 | 1.79%
COc1cccc(/C=C/c2ccc3ccccc3n2)c1OC(C)=O | 17.7%
COc1ccc(/C=C/c2noc(-c3ccccc3OC(C)=O)n2)cc1 | 88.3% (active)
Clc1ccc(C=NC23CN4CN(CN(C4)C2)C3)cc1 | 8.45%
O=c1c(-c2ccccc2)coc2cc(O)ccc12 | 55% (active)
CC(C)CN(C(=O)CSc1nncn1C)C1CCS(=O)(=O)C1 (stereo unspecified) | -3.63%
Oc1c(C=Nc2cccc3nsnc23)ccc2ccccc12 | 75.8% (active)

Structure (SMILES) | inhibition
CCCc1cc(C(=O)Nc2ccc(Cl)cn2)cs1 | 66.2% (active)
CCc1ccc(-c2cc(C(=O)NCc3ccco3)c3ccccc3n2)s1 | -4.94%
CC(C)N(C(=O)Cn1cc(S(=O)(=O)CC(=O)N2CCOCC2)c2ccccc21)C(C)C | -2.24%
O=C(O)c1ccc(OCC2CCCO2)cc1 (stereo unspecified) | -8.8%
COc1ccc(CNC(=O)COC(=O)c2c(C)nn(-c3ccccc3)c2C)cc1OC | -2.1%
O=C(COc1ccccc1Cl)Nc1ccc(C(=O)c2ccc(C(=O)O)cc2)cc1 | 2.39%
O=C(c1ccco1)N1CCN(C(=O)c2cc(-c3ccccc3F)no2)CC1 | 3.2%
CCOc1ccc(-c2nnc(-c3ccco3)o2)cc1 | 73.3% (active)
COc1ccc(NC(=O)Nc2cccc3cccnc23)cc1 | 81% (active)
Nc1ccc(-c2nnc(-c3ccccc3)o2)cc1 | 40%
O=C(Nc1ccc(N2CCCC2=O)cc1)c1cncc(Br)c1 | -0.181%
C[C@@H](C(=O)Nc1ccc2ccccc2c1)[C@@H]1C[C@@]1(C)[C@@H](NC(=O)c1cccnc1)c1ccccc1 | 13.1%
COc1ccc(C/C(C)=N/NC(=O)c2cc(C)oc2C)cc1 | -5.88%
COc1ccccc1CCNC(=O)C1CCN(C(=O)/C=C/c2ccccc2)CC1 | -12.7%
COc1ccc(NC(=O)C2COc3ccccc3O2)cc1 (stereo unspecified) | -15.1%
CNC(=S)Nc1ccc([N+](=O)[O-])cc1 | -4.02%
CCNC(=S)N1CCN(CCN=CC2=C(O)CC(C)(C)CC2=O)CC1 | -4.68%
COc1ccc(F)cc1C(=O)C1CCCN(C(=O)CCc2ccccn2)C1 (stereo unspecified) | 29.7%
COc1ccc(/C=C2\CCc3ccccc3C2=O)c(OC)c1OC | -6.3%
COc1ccc(C(=O)Nc2ccccc2C(=O)N/N=C/c2ccc(O)c(OC)c2)cc1 | 96.1% (active)
Cc1ccccc1SCC(=O)OCC(=O)N1CC(=O)Nc2ccccc21 | 4.24%
Cc1c(O)c(C)c2c(c1O)C(=O)C[C@@H](c1ccccc1)O2 | 6.05%
Cc1cn(C)c(=O)n(C)c1=O | -18.1%
O=C(Nc1ccc(Cl)cn1)c1ccc2c(c1)OCCO2 | 75.8% (active)

Structure (SMILES) | inhibition
O=C(O)/C=C/c1ccc2c(c1)OCCO2 | 1.06%
O=C(/C=C/c1ccc2c(c1)OCO2)NCc1ccc(F)cc1 | -4.04%
CCN1CCN(c2ccc(S(=O)(=O)N3CCCCC3)cc2NC(=O)c2cccc(NC(C)=O)c2)CC1 | -4.93%
O=C(CSc1nc2ncccc2[nH]1)Nc1ccc2c(c1)OCCO2 | -1.02%
Cc1ccc(S(=O)(=O)NCCNC(C)c2ccc(Br)cc2)cc1 (stereo unspecified) | 2.45%
COc1cccc(-c2nc3cc(C)ccc3o2)c1 | 96.2% (active)
COC(=O)c1ccc(Sc2ccc(F)cc2)c(N)c1 | -1.32%
COc1cc(NC(=O)c2ccc3c(c2)OCO3)ccc1NC(=O)c1cccs1 | -17.4%
O=C(Nc1ccc(NC(=O)c2ccc3c(c2)OCO3)cc1)c1cccc(Cl)c1 | -4.6%
Cc1cccc(NC(=O)Cc2ccc(Br)cc2)n1 | -12.8%
CC(=O)N1CCC(C(=O)OCc2ccc(Cl)cc2)(c2ccccc2)CC1 | -16%
Cc1ccc(-c2cn(S(=O)(=O)c3cccc([N+](=O)[O-])c3)nc2N)cc1 | -7.7%
C[C@@H]1CC[C@]2(O[C@@H](CCO)C[C@H](O)[C@H]2O)O1 | 1.7%
CCCCn1c(N)c(N(CC(C)C)C(=O)C2CSC3(C)CCC(=O)N23)c(=O)[nH]c1=O (stereo unspecified) | -4.36%
CCN1C(=NCc2ccc(OC)cc2)N[C@@H](CCc2ccccc2)[C@H](C(=O)NCc2ccc(OC)cc2)[C@H]1C | -2.38%
Clc1ccc2c(c1)C1=C(C(c3ccncc3)O2)C(c2ccc(Br)cc2)n2ncnc2N1 (stereo unspecified) | -1.86%
N/C(=N\OC(=O)c1ccc([N+](=O)[O-])cc1)c1ccccn1 | 89.6% (active)
COc1cccc(C(=O)NC(=O)Nc2nc(C)cc(C(F)(F)F)n2)c1 | -10.3%
O=C(OCc1ccccc1F)c1ccc2c(c1)OCCO2 | 80.2% (active)
Cc1nnc(SCc2ccc(C(=O)c3ccc(Cl)cc3)o2)n1-c1ccccc1 | -8.59%
O=C(COC(=O)c1cnccn1)Nc1cccc2ccccc12 | 1.04%
Cc1ccc(C)c(NC(=O)CSc2nc3c(oc4ccccc43)c(=O)n2-c2ccccc2)c1 | -0.496%
CC(C)Oc1ccc(C(=O)NCC(=O)Nc2ccc3c(c2)CCC3)cc1 | 6.91%
CCCOC(=O)c1c(NC(=O)c2cnn3c2NC(c2ccccc2)CC3C(F)(F)F)sc2c1CCCC2 (stereo unspecified) | -1.5%

Structure (SMILES) | inhibition
Cc1ccc(/C=N/NC(=O)c2cc3ccccc3cc2O)o1 | 55.8% (active)
O=C(Nc1nc2ccccc2s1)c1ccc2c(c1)OCO2 | 94.1% (active)
Cc1cccc(NC(=O)c2cc(N3C(=O)CCC3=O)ccc2Cl)n1 | -1.19%
Fc1ccc(COc2ccc(-c3nnco3)cc2)cc1 | 52.5% (active)
Cc1ccc(N(Cc2ccccc2O)C(=O)c2ccccc2F)cc1 | 9.54%
O=C(NCC(=O)N1CCN(c2ccccc2O)CC1)c1ccc2ccccc2c1 | -4.96%
O=C1CCC(C(=O)N2CCN(c3ccccc3Cl)CC2)CN1CC1CCCCC1 (stereo unspecified) | -2.96%
NC(=O)c1ccc(Nc2ccc3c(c2)CCC3)c([N+](=O)[O-])c1 | -12.7%
COc1ccc(N(CC(=O)N/N=C/c2cccc3c2OCCO3)S(=O)(=O)c2ccc(NC(C)=O)cc2)cc1 | -14.1%
Cc1ccsc1C(=O)NC1CCCCC1C (stereo unspecified) | -2.42%
O=C(NC(Nc1nc2ccc([N+](=O)[O-])cc2s1)(C(F)(F)F)C(F)(F)F)c1ccccc1 | -0.974%
COc1cc(N=Cc2c(O)c3ccccc3oc2=O)c(OC)cc1Cl | 20%
O=C(NCCc1ccco1)C(=O)NCCC1CCCCN1S(=O)(=O)c1ccccc1 (stereo unspecified) | 2.72%
Cc1ccc(C(=O)O/N=C(\N)c2ccccn2)cc1Cl | 78% (active)
COC(=O)c1ccc(/C=C/c2c(-c3ccc(OC)cc3)sc3ccccc23)cc1 | -2.53%
COc1ccc(-c2sc3ccccc3c2-c2ccc(OCCN3CCOCC3)cc2)cc1 | 8%
CC(=O)N1CCN(C(=O)C2(NC(=O)Nc3ccc(C)cc3)CCCCC2)CC1 | 5.59%
CC1CC(C)CN(CCC(=O)Nc2ccc3c(c2)CCC3)C1 (stereo unspecified) | 7.63%
CCN(CC)CCNc1nc(-c2ccc(OC(F)F)cc2)c(C)s1 | -5.12%
CCOCCc1nn2c(=O)cc(CSCC(=O)Nc3cccc(C)c3C)nc2s1 | -0.564%
CCOc1ccc(C(O)Cn2c(=N)n(CCN3CCCCC3)c3ccccc32)cc1 (stereo unspecified) | 4.64%
COc1cc(/C=C(\C#N)c2nc3ccccc3[nH]2)ccc1O | 91.8% (active)
O=C(Nc1ccccc1C(=O)N1CCOCC1)c1ccc(CSc2ccccc2)cc1 | -3.32%
CCN1CCN(c2nc(Nc3cccc(F)c3)nc(N)c2[N+](=O)[O-])CC1 | -4.79%

From PubChem BioAssay AID2540 (Sanford-Burnham Center for Chemical Genomics, 2010)
